Assay results as given in PubChem BioAssay (NCATS).
Results filed as inconclusive are left out. Activity calls are given as the source filed them. Calls come from the whole dose curve; as a rule, active = well fitted curve in the direction sought with a large enough effect; inconclusive = small, poorly fitted or top-dose-only effect, or another doubt; inactive = no such curve, though single readings can be large; an effect the other way counts as inactive or inconclusive.

Columns and labels:
[1] = Quantitative High-Throughput drug screen in 47 multiple myeloma cell lines against the NCATS MIPE library collection: AMO1_DSMZ cell viability assay (AID 1918927; note: nearly all actives have a fitted effect of over 30% in size; note: potency is the fitted concentration of half-maximal effect); settings: AMO1 myeloma cells viability, CellTiter-Glo ATP luminescence, 48 h; series mostly up to 45.8 µM
Method in brief: (§1)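 Approved and investigational drugs from MIPE 4.0 were added by pin tool to 500 cells per well. After 48 hours at 37C, ATP-based CellTiter-Glo luminescence indicated remaining viability.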

[2] = Quantitative High-Throughput drug screen in 47 multiple myeloma cell lines against the NCATS MIPE library collection: ARP1_JJKsccF8 cell viability assay (AID 1918928; note: nearly all actives have a fitted effect of over 40% in size; note: potency is the fitted concentration of half-maximal effect); settings: ARP1 myeloma cells viability, CellTiter-Glo ATP, 48 h; series mostly up to 45.8 µM
Method in brief: (§2)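 Here, 48 h treatment with MIPE 4.0 agents at 37 °C preceded an ATP luminescence read. Plating density was 500 cells per well.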

[3] = Quantitative High-Throughput drug screen in 47 multiple myeloma cell lines against the NCATS MIPE library collection: ARD_JJKsccE7 cell viability assay (AID 1918929; note: potency is the fitted concentration of half-maximal effect); settings: ARD myeloma cell line viability, CellTiter-Glo, 48 h; series mostly up to 45.8 µM
Method in brief: as §1

[4] = Quantitative High-Throughput drug screen in 47 multiple myeloma cell lines against the NCATS MIPE library collection: Karpas620_DSMZ cell viability assay (AID 1918959); settings: Karpas620 myeloma viability, CellTiter-Glo ATP luminescence, 48 h; series mostly up to 45.8 µM; note: nearly all actives have a fitted effect of over 30% in size; note: potency is the fitted concentration of half-maximal effect
Method in brief: (§3)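 Luminescent ATP measurement with CellTiter-Glo gives viability, scaled between DMSO-only wells (100%) and media-only wells (0%). Cells, 500 per well, faced library compounds for 48 hours at 37C.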

[5] = Quantitative High-Throughput drug screen in 47 multiple myeloma cell lines against the NCATS MIPE library collection: KMM1_JCRB cell viability assay (AID 1918960); settings: KMM1 myeloma viability, CellTiter-Glo ATP luminescence, 48 h; series mostly up to 45.8 µM; note: nearly all actives have a fitted effect of over 30% in size; note: potency is the fitted concentration of half-maximal effect;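 for viability (% of DMSO): 100% = DMSO-treated cells and 0% = medium-only wells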
Method in brief: as §2

[6] = Quantitative High-Throughput drug screen in 47 multiple myeloma cell lines against the NCATS MIPE library collection: JIM3_ECACC cell viability assay (AID 1918963; note: nearly all actives have a fitted effect of over 35% in size; note: potency is the fitted concentration of half-maximal effect); settings: JIM3 myeloma viability, CellTiter-Glo ATP, 48 h; series mostly up to 45.8 µM
Method in brief: as §3

[7] = Quantitative High-Throughput drug screen in 47 multiple myeloma cell lines against the NCATS MIPE library collection: JIM1_ECACC cell viability assay (AID 1918964; note: potency is the fitted concentration of half-maximal effect); settings: JIM1 myeloma viability, CellTiter-Glo ATP luminescence, 48 h; series mostly up to 45.8 µM
Method in brief: as §1

[8] = Quantitative High-Throughput drug screen in 47 multiple myeloma cell lines against the NCATS MIPE library collection: JJN3_DSMZ cell viability assay (AID 1918966; note: nearly all actives have a fitted effect of over 50% in size; note: potency is the fitted concentration of half-maximal effect); settings: JJN3 myeloma cells viability, CellTiter-Glo ATP, 48 h; series mostly up to 45.8 µM
Method in brief: as §1

[9] = Quantitative High-Throughput drug screen in 47 multiple myeloma cell lines against the NCATS MIPE library collection: H1112_PLB cell viability assay (AID 1918967; note: nearly all actives have a fitted effect of over 30% in size; note: potency is the fitted concentration of half-maximal effect); settings: H1112 myeloma cells viability, ATP luminescence, 48 h; series mostly up to 45.8 µM
Method in brief: as §1

[10] = Quantitative High-Throughput drug screen in 47 multiple myeloma cell lines against the NCATS MIPE library collection: Karpas25_ECACC cell viability assay (AID 1918968; note: nearly all actives have a fitted effect of over 35% in size; note: potency is the fitted concentration of half-maximal effect); settings: Karpas25 myeloma viability, CellTiter-Glo ATP, 48 h; series mostly up to 45.8 µM
Method in brief: as §1

[11] = Quantitative High-Throughput drug screen in 47 multiple myeloma cell lines against the NCATS MIPE library collection: KMS27_JCRB cell viability assay (AID 1918970); settings: KMS27 myeloma cells, CellTiter-Glo ATP viability, 48 h; series mostly up to 45.8 µM; note: nearly all actives have a fitted effect of over 30% in size; note: potency is the fitted concentration of half-maximal effect
Method in brief: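 ATP-based viability (CellTiter-Glo luminescence) is measured in cells treated 48 h with approved and investigational drugs at 37 °C. Controls are DMSO-only wells for full viability and media-only wells for none.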

[12] = Quantitative High-Throughput drug screen in 47 multiple myeloma cell lines against the NCATS MIPE library collection: KMS12PE_JCRB cell viability assay (AID 1918972); settings: KMS12PE myeloma viability, CellTiter-Glo ATP, 48 h; series mostly up to 45.8 µM; note: nearly all actives have a fitted effect of over 30% in size; note: potency is the fitted concentration of half-maximal effect
Method in brief: (§4)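 Steps: seed 500 cells per well; pin-transfer MIPE 4.0 library; incubate 48 h at 37C, 5% CO2, humidified; add CellTiter-Glo, 5 min room temperature; read luminescence.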

[13] = Quantitative High-Throughput drug screen in 47 multiple myeloma cell lines against the NCATS MIPE library collection: INA6_PLB cell viability assay (AID 1918965; note: nearly all actives have a fitted effect of over 55% in size; note: potency is the fitted concentration of half-maximal effect); settings: INA6 myeloma viability, CellTiter-Glo ATP luminescence, 48 h; series mostly up to 45.8 µM
Method in brief: as §4

[14] = Quantitative High-Throughput drug screen in 47 multiple myeloma cell lines against the NCATS MIPE library collection: Karpas417_ECACC cell viability assay (AID 1918961); settings: Karpas417 myeloma viability, CellTiter-Glo ATP luminescence, 48 h; viability (% of DMSO): at 45.8 µM (top of the series) unless noted; note: potency is the fitted concentration of half-maximal effect
Method in brief: as §4

[15] = Quantitative High-Throughput drug screen in 47 multiple myeloma cell lines against the NCATS MIPE library collection: KMS12BM_JCRB cell viability assay (AID 1918971); settings: KMS12BM myeloma viability, CellTiter-Glo ATP, 48 h; series mostly up to 45.8 µM; note: nearly all actives have a fitted effect of over 35% in size; note: potency is the fitted concentration of half-maximal effect
Method in brief: (§5)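 Inhibition of cell viability is measured here. Each line was plated at 500 cells per well, treated with MIPE 4.0 drugs, kept 48 hours at 37C, then assayed for ATP content by CellTiter-Glo luminescence.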

[16] = Quantitative High-Throughput drug screen in 47 multiple myeloma cell lines against the NCATS MIPE library collection: KMS20_JCRB cell viability assay (AID 1918973); settings: CellTiter-Glo ATP, 48 h; series mostly up to 45.8 µM; note: nearly all actives have a fitted effect of over 45% in size; note: potency is the fitted concentration of half-maximal effect
Method in brief: as §1

[17] = Quantitative High-Throughput drug screen in 47 multiple myeloma cell lines against the NCATS MIPE library collection: KMS21BM_JCRB cell viability assay (AID 1918974); settings: ATP luminescence, 48 h; viability: at 45.8 µM (top of the series) unless noted; note: potency is the fitted concentration of half-maximal effect
Method in brief: as §1

[18] = Quantitative High-Throughput drug screen in 47 multiple myeloma cell lines against the NCATS MIPE library collection: KMS26_JCRB cell viability assay (AID 1918975); settings: KMS26 myeloma cells viability, CellTiter-Glo ATP, 48 h; series mostly up to 45.8 µM; note: nearly all actives have a fitted effect of over 45% in size; note: potency is the fitted concentration of half-maximal effect
Method in brief: as §5

[19] = Quantitative High-Throughput drug screen in 47 multiple myeloma cell lines against the NCATS MIPE library collection: EJM_DSMZ cell viability assay (AID 1918926; note: nearly all actives have a fitted effect of over 30% in size; note: potency is the fitted concentration of half-maximal effect); settings: EJM myeloma cell viability, CellTiter-Glo ATP, 48 h; series mostly up to 45.8 µM
Method in brief: as §1

[20] = Quantitative High-Throughput drug screen in 47 multiple myeloma cell lines against the NCATS MIPE library collection: KHM11_PLB cell viability assay (AID 1918962); settings: KHM11 myeloma cell viability, CellTiter-Glo ATP luminescence, 48 h; series mostly up to 45.8 µM; note: nearly all actives have a fitted effect of over 35% in size
Method in brief: as §3

Cc1cc(C=c2sc3nc4ccccc4n3c2=O)c(C)n1-c1ccccc1
active: Potency [2] 6.62 µM | Potency [8] 4.18 µM
inactive: Potency [1] | Potency [3] | Potency [4] | Potency [5] | Potency [6] | Potency [7] | Potency [9] | Potency [10] | Potency [11] | Potency [12]

CCCn1c(=O)c2[nH]c(C34CC5CC3C[C@@H](C5)C4)nc2n(CCC)c1=O
inactive: Potency [3] | Potency [4] | Potency [6] | Potency [13] | Potency [9] | Potency [10]
active: Potency [1] 0.0264 µM | Potency [2] 9.35 µM | Potency [8] 13.2 µM

CO[C@@H]1[C@H](N(C)C(=O)c2ccccc2)C[C@H]2O[C@]1(C)n1c3ccccc3c3c4c(c5c6ccccc6n2c5c31)C(=O)NC4
active: Potency [1] 0.833 µM | Potency [2] 2.35 µM | Potency [3] 1.05 µM | Potency [4] 1.66 µM | Potency [5] 2.35 µM | Potency [14] 0.469 µM | Potency [13] 0.132 µM | Potency [8] 4.18 µM | Potency [10] 2.35 µM | Potency [11] 1.32 µM | Potency [15] 9.35 µM | Potency [12] 0.935 µM | Potency [16] 1.05 µM | Potency [17] 0.166 µM

OC(CN1CCC(Cc2ccc(F)cc2)CC1)c1ccc(Cl)cc1 (stereo not drawn)
inactive: Potency [1] | Potency [2] | Potency [4] | Potency [5] | Potency [6] | Potency [9] | Potency [11] | Potency [15] | Potency [12] | Potency [17] | Potency [18]

CCC(C)(C)C(=O)O[C@H]1C[C@@H](C)C=C2C=C[C@H](C)[C@H](CC[C@@H]3C[C@@H](O)CC(=O)O3)[C@H]21
active: Potency [1] 18.7 µM | Potency [2] 20.9 µM | Potency [3] 16.6 µM | Potency [5] 26.4 µM | Potency [6] 14.8 µM | Potency [7] 7.43 µM | Potency [13] 14.8 µM | Potency [9] 18.7 µM | Potency [10] 18.7 µM | Potency [11] 6.62 µM | Potency [12] 5.9 µM

COc1ccc(C2=N[C@H](c3ccc(Cl)cc3)[C@H](c3ccc(Cl)cc3)N2C(=O)N2CCNC(=O)C2)c(OC(C)C)c1
active: Potency [1] 1.66 µM | Potency [2] 16.6 µM | Potency [6] 18.7 µM | Potency [9] 18.7 µM | Potency [15] 20.9 µM | Potency [18] 16.6 µM
inactive: Potency [3] | Potency [4] | Potency [5]

COc1ccc2c3n(c(=NC(=O)c4cccnc4)nc2c1OC)CCN3
active: Potency [1] 18.7 µM | Potency [2] 2.64 µM | Potency [4] 7.43 µM | Potency [6] 18.7 µM | Potency [13] 23.5 µM | Potency [9] 4.69 µM | Potency [10] 5.9 µM | Potency [11] 11.8 µM
inactive: Potency [14] | Potency [15]

CCn1cc(C(=O)O)c(=O)c2cc(F)c(N3CCNC(C)C3)c(F)c21 (stereo not drawn)
inactive: Potency [1] | Potency [2] | Potency [4] | Potency [5] | Potency [6] | Potency [7] | Potency [13] | Potency [9] | Potency [10] | Potency [11] | Potency [15] | Potency [12] | Potency [16] | Potency [18]

C1COC(NC(C2CC2)C2CC2)=N1
active: Potency [13] 9.35 µM
inactive: Potency [19] | Potency [20] | Potency [9] | Potency [16]

COc1cc(Nc2ncc3c(n2)-c2ccc(Cl)cc2C(c2c(F)cccc2OC)=NC3)ccc1C(=O)O
inactive: Potency [19] | Potency [8] | Potency [9] | Potency [15]

Cc1cn[nH]c1
active: Potency [19] 0.105 µM | Potency [5] 0.526 µM | Potency [8] 1.48 µM | Potency [9] 6.62 µM | Potency [10] 0.59 µM | Potency [11] 0.264 µM | Potency [15] 0.0132 µM | Potency [12] 0.296 µM | Potency [16] 0.332 µM

NS(=O)(=O)c1cc2c(cc1Cl)NC=NS2(=O)=O
inactive: Potency [1] | Potency [2] | Potency [4] | Potency [5] | Potency [7] | Potency [13] | Potency [9] | Potency [10] | Potency [11] | Potency [12] | Potency [16] | Potency [18]
active: viability [17] 201%

COc1ccccc1[C@H](c1cccc2ccccc12)[C@@](C)(C#N)C(=O)N1CCC(c2cccc(C(F)(F)F)c2)CC1
active: Potency [1] 2.64 µM | Potency [2] 8.33 µM | Potency [3] 4.18 µM | Potency [6] 9.35 µM | Potency [13] 1.87 µM | Potency [8] 6.62 µM | Potency [10] 3.72 µM | Potency [11] 3.32 µM | Potency [15] 2.35 µM | Potency [16] 1.18 µM | Potency [17] 9.35 µM | Potency [18] 7.43 µM
